In the library only some 0.64% were active in any assay of this set; here they are far more common.
BLM inh-1 – blocks DNA unwinding by human BLM helicase | AID 2528 | P54132 | 350,000 compounds, 0.2% hits | recombinant BLM DNA unwinding, fluorescence dequenching | Potency, µM (titrated, usually from 56.1 µM), inactives show top-dose activity change, negative = inhibition, most hits filed as inhibitors;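 also: plate controls were vehicle for no effect and no enzyme for full effect; nearly all actives have a fitted effect of over 35% in size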
RECQ1 inh-1 – inhibitors of human RECQ1 DNA helicase | Potency, µM (highest dose often 57.3 µM), inactives show at the highest dose activity, negative = inhibition, most hits filed as inhibitors | AID 2549 | 240,000 compounds, 0.54% hits | RECQ1 DNA unwinding, red fluorescence kinetic read | P46063;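 also: plate controls were vehicle for no effect and no enzyme for full effect; nearly all actives have a fitted effect of over 30% in size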
Target sequence (P46063 whole entry, looked up): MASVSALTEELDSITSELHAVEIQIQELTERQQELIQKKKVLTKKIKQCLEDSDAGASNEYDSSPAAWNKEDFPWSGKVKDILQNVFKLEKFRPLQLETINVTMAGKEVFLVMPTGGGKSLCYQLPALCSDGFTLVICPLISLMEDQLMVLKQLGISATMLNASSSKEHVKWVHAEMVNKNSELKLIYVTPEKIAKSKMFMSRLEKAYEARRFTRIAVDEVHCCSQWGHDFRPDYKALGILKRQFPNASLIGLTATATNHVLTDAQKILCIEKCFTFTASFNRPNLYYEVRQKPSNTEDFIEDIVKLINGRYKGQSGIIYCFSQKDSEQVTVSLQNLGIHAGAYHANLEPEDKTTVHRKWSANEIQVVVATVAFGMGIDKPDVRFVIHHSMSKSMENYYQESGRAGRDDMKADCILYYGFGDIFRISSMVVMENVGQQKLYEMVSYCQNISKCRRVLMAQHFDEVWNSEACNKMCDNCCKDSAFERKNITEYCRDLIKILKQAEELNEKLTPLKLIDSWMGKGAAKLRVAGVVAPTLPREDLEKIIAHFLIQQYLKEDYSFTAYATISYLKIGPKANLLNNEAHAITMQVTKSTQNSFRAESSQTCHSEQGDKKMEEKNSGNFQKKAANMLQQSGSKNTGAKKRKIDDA
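RECQ1T1 50 nM; forked duplex (20 bp + 30-nt ss tails) 200 nM, ATP 2 mM final; pH 8.0, 2 mM MgCl2, 2.5 ug/ml poly(dI-dC); 15 min compound preincubation; discontinuous kinetic read over 2 h at RT.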
TRb-SRC2 inh – inhibitors of human thyroid hormone receptor beta-SRC2 interaction. TRbeta-SRC2 peptide binding, fluorescence polarization; receptor liganded with 1 µM T3. 280,000 compounds, 0.065% hits. AID 1469. Potency, µM (doses to about 106 µM), for inactives: at the top dose activity change, negative = inhibition, hits mostly inhibitors. P10828;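 also: plate controls were bound peptide for no effect and peptide without receptor for full effect; nearly all actives have a fitted effect of over 50% in size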
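Each compound concentration gave % activity, normalized to unbound and bound Texas Red SRC2 controls, from polarization read after 5 hr ambient incubation with T3-loaded human TRb LBD.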
TR SRC2 fluor cs – Texas Red fluorescence interference in TRb-SRC2 counter-screen; 280,000 compounds, 0.29% hits; TRb/SRC2 Texas Red total fluorescence interference; Potency, µM (series often up to 106 µM), inactives show at the top dose fluorescence change, negative = quenching; active = well fitted curve in either direction with a large enough effect; inconclusive = small, poorly fitted or top-dose-only effect
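Human TRb ligand-binding domain at 0.6 uM with 20 nM Texas Red SRC2 peptide in Tris buffer containing 1 uM T3 and 5% DMSO, incubated with compound 5 h at ambient temperature. Total fluorescence (555/632 nm) calculated as parallel + 2 × perpendicular.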
BLM inh-2 – confirmation of inhibitors of human Bloom syndrome helicase BLM. AID 2585. BLM DNA unwinding, fluorescence quenching, biochemical. shares compounds with BLM inh-1. 220 compounds, 40% hits. Potency, µM, for inactives: max response, negative = inhibition, actives largely listed as inhibitors;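 also: strand separation dequenches TAMRA so unwinding raises red fluorescence; series mostly up to about 69 µM; nearly all actives have a fitted effect of over 45% in size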
RECQ1 conf – confirmation of human RECQ1 helicase inhibitors | shares compounds with RECQ1 inh-1 | RECQ1 helicase DNA unwinding, fluorescence | Potency, µM (doses to about 229 µM), inactives show top-dose activity change, negative = inhibition, hits mostly inhibitors | 610 compounds, 28% hits | AID 2708; also: nearly all actives have a fitted effect of over 45% in size
ADP FP counter – ADP displacement flagged in RECQ1 inhibitor counter-screen; shares compounds with RECQ1 inh-1; Potency, µM (doses to about 228 µM), for the others: top-dose activity change, negative = inhibition, usual class: inhibitors; ADP fluorescence polarization displacement counterscreen; 530 compounds, 27% hits; also: nearly all actives have a fitted effect of over 45% in size
RECQ1 inh-2 – RECQ1 helicase inhibition confirmed, round 2; shares compounds with RECQ1 inh-1; recombinant RECQ1 DNA unwinding, red fluorescence; Potency, µM (highest dose often 119 µM), for the others: at the top dose activity, negative = inhibition, most hits filed as inhibitors; 1,100 compounds, 15% hits; also: nearly all actives have a fitted effect of over 50% in size
* = called active by the depositor; i = inactive; ? = inconclusive; / = no result given; [ ] = dose if it differs, or a comment. Unless noted, calls follow the shape of the dose curve; as a rule, active = well fitted curve in the direction sought with a large enough effect; inconclusive = small, poorly fitted or top-dose-only effect, or another doubt; inactive = no such curve, though single readings can be large; an effect the other way counts as inactive or inconclusive. Unless noted, % is scaled to controls: 0 for no effect and ±100 for the full control effect; potency is read from the fitted curve at half-maximal effect.

SMILES | BLM inh-1 | RECQ1 inh-1 | TRb-SRC2 inh | TR SRC2 fluor cs | RECQ1 inh-2 | others
O=C(CSc1nc2scc(-c3ccco3)c2c(=O)n1-c1ccccc1)NCC1CCCO1 (centres undefined) | 14.1µM* | ? | 5.1% | -3.0% | ? | BLM inh-2=?
O=C(Nc1ccccc1)N1CCC(c2nc(-c3ccc(S(=O)(=O)N4CCOCC4)cc3)no2)CC1 | -2.7% | i | 5.5% | 0.4% | / | RECQ1 conf=8.4%;ADP FP counter=-15.9%
N#C/C(=C\c1ccc(N2CCOCC2)o1)c1nc2ccccc2[nH]1 | 22.4µM* | 31.6µM* | / | / | ? | BLM inh-2=?
CCCCN(CCCC)S(=O)(=O)c1ccc2oc(C(=O)NCc3ccccc3)c(C)c2c1 | -8.5% | / | -3.0% | -1.7% | /
Cc1cccc(NC(=O)Cn2c(=O)n(CCc3ccccc3)c(=O)c3sc4ccccc4c32)c1 | 4.1% | / | -8.0% | -0.1% | /
CCc1nc(Nc2ccc(N3CCN(C(C)=O)CC3)cc2)c2oc3ccccc3c2n1 | -13.9% | ? | -18.4% | ? | -17.2%
Cc1c(C(=O)N2CCOCC2)sc2ncnc(N3CCc4ccccc4C3)c12 | -1.9% | i | 3.5% | -1.9% | /
O=C(CNS(=O)(=O)c1c(Cl)cccc1Cl)OCC(=O)c1ccc[nH]1 | -26.1% | ? | 1.7% | 2.0% | -22.6%
Cc1ccc(CSc2nnc3[nH]c(=O)cc(-c4ccccc4)n23)cc1 | -5.0% | / | 3.9% | 0.7% | /
Cc1ccc(NC(=O)c2cc(-c3cccs3)nc3ccccc23)c(C)c1 | -1.8% | / | 1.8% | -2.4% | /
CN(C)c1ccc(C2C3=C(CCCC3=O)OC3=C2C(=O)CCC3)cc1 | -13.7% | ? | -12.9% | 2.1% | 1.5%
COc1cc2c(cc1OC)C(=O)N(C)CC2 | -8.5% | 2.3% | -6.5% | 1.4% | /
CO/N=C\c1ccc(C(=O)N2[C@H](c3ccc(C)cc3)[C@@H](C)CC[C@H]2C(=O)OC)cc1 | -0.4%[12.4 µM] | i[11.5 µM] | 0.4%[11.2 µM] | 1.6%[11.2 µM] | /
CC1(C)Cc2c(C#N)c(N3CCN(C(=O)c4ccccc4Cl)CC3)nc(-c3ccco3)c2CS1 | 14.1µM* | -21.2% | 0.0% | 2.7% | / | BLM inh-2=?
O=C(c1ccccc1)N1CCN(c2ccc(NCc3ccc4c(c3)OCO4)cc2)CC1 | -2.1% | 0.9% | -13.2% | -2.4% | /
COC(=O)c1ccccc1NC(=O)c1noc2c1CCC2 | ? | ? | -11.2% | -5.3% | ?
O=C(O)COc1ccc(/C=N/NC(=O)c2ccc(-c3csc(Nc4ccc(Cl)cc4)n3)cc2)cc1 | 3.55µM* | 11.2µM* | 18.4% | -10.2% | / | BLM inh-2=8.13µM*;RECQ1 conf=7.08µM*;ADP FP counter=?
COc1ccc(NS(=O)(=O)c2cccc(NC(=O)c3ccc(S(=O)(=O)N4CCCCCC4)cc3)c2)cc1 | -3.4% | -14.3% | 5.3% | 0.1% | / | RECQ1 conf=-2.5%;ADP FP counter=4.3%
Cc1ccc(C(=O)Nc2ccc(S(=O)(=O)O)c3cc(S(=O)(=O)O)cc(S(=O)(=O)O)c23)cc1NC(=O)c1cccc(NC(=O)Nc2cccc(C(=O)Nc3cc(C(=O)Nc4ccc(S(=O)(=O)O)c5cc(S(=O)(=O)O)cc(S(=O)(=O)O)c45)ccc3C)c2)c1 | -9.6% | 20µM* | 18.1% | -6.3% | / | RECQ1 conf=2.51µM*;ADP FP counter=199.9%
O=C(Cc1ccccc1)Nc1sc2c(c1C(=O)Nc1ccc(Br)cc1)CCCC2 | -3.7% | / | -6.4% | 2.3% | /
O=C(N/N=C/c1ccc(F)cc1)c1cc(-c2ccco2)nc2ccccc12 | 8.91µM* | 10µM* | 2.6% | 31.6µM*[quencher] | / | BLM inh-2=18.2µM*;RECQ1 conf=39.8µM*;ADP FP counter=?
Cc1cc(-c2ccc(N=Nc3c(S(=O)(=O)O)cc4cc(S(=O)(=O)O)cc(N)c4c3O)c(C)c2)ccc1N=Nc1c(S(=O)(=O)O)cc2cc(S(=O)(=O)O)cc(N)c2c1O | -82.5% | / | / | / | /
Oc1ccc(CN2CCC(Cc3ccccc3)CC2)c2cccnc12 | 8.91µM* | -7.8% | -7.1% | -0.1% | / | BLM inh-2=18.2µM*
O=C(O)c1cccc(-n2cccc2/C=C2/NC(=O)N(c3ccc(Cl)cc3)C2=O)c1 | 3.55µM* | 31.6µM* | ? | 17.8µM*[quencher] | / | BLM inh-2=14.5µM*;RECQ1 conf=?
O=C(NCC(c1cccnc1)N1CCN(c2ccccc2F)CC1)c1ccc(F)cc1 (centres undefined) | 0.2% | / | -1.0% | -11.8% | /
SMILES | BLM inh-1 | RECQ1 inh-1 | TRb-SRC2 inh | TR SRC2 fluor cs | RECQ1 inh-2 | others
COc1ccc(NC(=O)Cn2c(=O)n(-c3ccc(CC(=O)NCC4CCCO4)cc3)c(=O)c3ccccc32)c(OC)c1 (centres undefined) | 1.5% | / | 8.0% | 0.4% | /
COc1ccc(CCNc2ncnc3cc(OC)c(OC)cc23)cc1OC | -10.1% | i | 3.7% | -2.7% | /
CN1CCN(c2ccc(Nc3c4ccccc4nc4ccccc34)cc2)CC1 | 20µM* | 12.6µM* | 4.9% | -3.6% | / | BLM inh-2=32.4µM*;RECQ1 conf=11.2µM*;ADP FP counter=35.5µM*
CCCCn1c(SCC(=O)NCc2ccco2)nc2ccc(N3CCOCC3)cc2c1=O | -4.4% | ? | -2.3% | -1.0% | ?
C=CC(=O)OCCOc1ccccc1 | / | / | ? | 3.4%[201 µM] | /
COc1ccc(NC(=O)CSc2nc(O)cc(=O)n2-c2ccccc2OC)cc1 | -24.7% | ? | 9.8% | -2.8% | -17.5%
Cc1nc2c(ccc3nc(NC(=O)c4ccc5c(c4)OCCO5)sc32)s1 | -24.3% | 20µM* | 1.1% | -4.5% | 44.7µM* | BLM inh-2=30.4µM*;ADP FP counter=44.1%[91.9 µM]
CSC1=NSC2=NC(=O)/C(=C\c3coc4ccccc4c3=O)C(=N)N12 | -11.9% | -3.2% | 21.3% | -17.1% | /
Cc1cc2oc(=O)cc(-c3ccccc3)c2c(C)c1-c1sccc1C=O | -7.5%[75.6 µM] | -4.1%[81.1 µM] | 6.8% | -4.9% | /
O=c1oc2cc(O)c(Cl)cc2c2ccccc12 | 4.6% | 3.0% | 1.6% | -3.7% | /
CCn1cc(S(=O)(=O)c2cccc(Cl)c2)c(=O)c2cc(F)c(N3CCN(c4ccccc4)CC3)cc21 | -3.9% | / | 5.0% | 6.3% | /
N=C1/C(=C\c2coc3ccccc3c2=O)C(=O)N=C2SC(c3ccncc3)=NN12 | ? | ? | ? | ? | ?
C=C(C)C(=O)OCC[N+](C)(C)C | / | / | 0.4%[201 µM] | -1.5%[201 µM] | /
COc1cccc(/C=C/C(=O)OCC(=O)NCC2CCCO2)c1 (centres undefined) | 0.6% | 9.5% | 1.3% | -0.4% | /
O=C(CCNS(=O)(=O)c1c(Cl)cccc1Cl)OCC(=O)c1ccccc1 | -4.9% | -1.1% | 8.6% | 8.7% | /
C=CCn1c(SCC(=O)O)nnc1-c1cccs1 | 1.6% | -3.4% | -5.4% | -3.9% | / | RECQ1 conf=-3.6%;ADP FP counter=5.1%
O=C(COC(=O)CCC(=O)c1ccc(Cl)cc1)NCc1ccco1 | 2.3% | ? | -13.4% | -1.8% | ?
Cc1ccc2c(=O)cc(CSc3ccccc3)[nH]c2c1C | -7.2% | / | -0.7% | -0.1% | /
Cc1cc(C2C(=O)CC(=O)CC2c2ccccc2)on1 (centres undefined) | -14.4% | 25.1µM* | -24.4% | 0.8% | ?
